Results reported in the supplement of paper PMC7156485.

The molecules below were run on TDF (assay: H1.0 immunofluorescence intensity relative to DMSO (% of DMSO); higher = stronger H1.0 induction, active = 120 or more). Settings: concentration: 10 µM; 24 h.
In short: (§1)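 H1.0 nuclear intensity or cell number is stated as percent of the plate control, based on the median of replicates, and HCC1569 values were smoothed for positional effects. These came from HCC1569 and TDF cells treated with compounds at 10 µM for 24 h at 37 °C in triplicate, then fixed in 3.7% formaldehyde and stained with a rabbit anti-H1.0 antibody, an AlexaFluor 647 secondary and DAPI.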
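Also: TDF is a line of transformed human dermal fibroblasts of mesenchymal origin.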

Compound | H1.0 immunofluorescence intensity
COc1ccc2c(c1OC)C(=O)OC2C1c2c(cc3c(c2OC)OCO3)CCN1C (racemic) | 105 (inactive)
Cc1cccc2c3c(ccc12)C1=C(C(=O)C3=O)C(C)CO1 (stereo unspecified) [Dihydrotanshinone] | 111 (inactive)
CC(C)(C)c1nc2c3cc[nH]c(=O)c3c3cc(F)ccc3c2[nH]1 | 87 (inactive)
CSc1nc(-c2ccnc(NC(C)c3ccccc3)c2)c(-c2ccc(F)cc2)[nH]1 (stereo unspecified) [p38 MAP Kinase Inhibitor III] | 95.2 (inactive)
Cl.OC(CCN1CCCCC1)(c1ccccc1)C1CCCCC1 (stereo unspecified) [Trihexyphenidyl hydrochloride] | 94 (inactive)
NC(=S)c1ccc[n+](C2OC(COP(=O)([O-])OP(=O)(O)OCC3OC(n4cnc5c(N)ncnc54)C(OP(=O)([O-])O)C3O)C(O)C2O)c1.[Na+] (stereo unspecified) [Thio-NADP sodium] | 91.7 (inactive)
O=c1c2ccccc2nc2n1CCc1c-2[nH]c2ccccc12 [Rutaecarpine] | 94.9 (inactive)

Each molecule was assayed on HCC1569 (assay: H1.0 immunofluorescence intensity relative to DMSO (% of DMSO); higher = stronger H1.0 induction, active = 140 or more). Settings: concentration: 10 µM; 24 h.
In short: as §1

Compound | H1.0 immunofluorescence intensity
Cc1ccc(NC(=O)c2ccc(CN3CCN(C)CC3)cc2)cc1Nc1nccc(-c2cccnc2)n1 [Imatinib] | 103 (inactive)
CCCCCCCCCC(=O)NC(CN1CCOCC1)C(O)c1ccccc1 (racemic) | 106 (inactive)
C[N+](C)(C)CC(O)CC(=O)[O-].Cl (racemic) | 90.1 (inactive)
CCN1CCN(c2cc3c(cc2F)c(=O)c(C(=O)O)cn3C2CC2)CC1 [Enrofloxacin] | 110 (inactive)
CC1(C)CNc2cc(NC(=O)c3cccnc3NCc3ccncc3)ccc21 [Motesanib] | 106 (inactive)
Cc1ccc(C(=CCN2CCCC2)c2ccccn2)cc1.Cl [Trans-triprolidine.HCl] | 110 (inactive)
O=c1c2ccccc2[nH]c(=S)n1CCN1CCC(=C(c2ccc(F)cc2)c2ccc(F)cc2)CC1 [Diacylglycerol Kinase Inhibitor II] | 94.1 (inactive)
Br.Br.N=C(N)SCCN [2-(2-Aminoethyl)isothiourea dihydrobromide] | 99.7 (inactive)
O=C(Nc1cccc(Cl)c1)Nc1ncc(CCNc2ncnc3ccsc23)s1 | 178 (active)
O=C1CCC(c2ccc(-n3ccnc3)cc2)=NN1 [Imazodan] | 118 (inactive)
CCCn1cnc2c1c(=O)n(CCCCC(C)=O)c(=O)n2C [Propentofylline] | 100 (inactive)
COC(=O)C1C(O)CCC2CN3CCc4c([nH]c5ccccc45)C3CC21.Cl (stereo unspecified) [Rauwolscine hydrochloride] | 103 (inactive)
OCCOc1ccc(/C(=C(/CCCl)c2ccccc2)c2ccccc2)cc1 [2-{4-[(1Z)-4-chloro-1,2-diphenyl-1-butenyl]phenoxy}ethanol] | 96.6 (inactive)
COC(=O)CNC(=O)C(=O)OC [methyl 2-(2-methoxy-2-oxoethylamino)-2-oxoacetate] | 101 (inactive)
O=C1NCCN1CCN1CCC(c2cn(-c3ccc(F)cc3)c3ccc(Cl)cc23)CC1 | 139 (inactive)
CC(CCc1ccc(O)cc1)NCCc1ccc(O)c(O)c1.Cl (stereo unspecified) [Dobutamine hydrochloride] | 91 (inactive)
Cl.O.O=C(O)CN(CCN(CC(=O)O)Cc1ccccc1O)Cc1ccccc1O | 90.1 (inactive)
C=CC(N)CCC(=O)O (racemic) | 107 (inactive)
CC12C=Cc3occc3C1CCC13CC(=O)C(CCC12)C3 (stereo unspecified) [16-Oxokahweol] | 99.3 (inactive)
N#Cc1c(O)c2c(-c3ccc(-c4ccccc4O)cc3)csc2[nH]c1=O | 96.3 (inactive)

Compound | H1.0 immunofluorescence intensity
CC1C(=O)OC2C(O)C34C5CC(C(C)(C)C)C36C(OC(=O)C6O)OC4(C(=O)O5)C12O (stereo unspecified) [Ginkgolide B] | 82.4 (inactive)
CCCCc1oc2ccccc2c1C(=O)c1cc(I)c(OCCN(CC)CC)c(I)c1.Cl [Amiodarone hydrochloride] | 101 (inactive)
O=C(OC12CC3CC(CC(C3)C1)C2)c1ccc(NCc2cc(O)ccc2O)cc1 [1-adamantyl 4-[(2,5-dihydroxybenzyl)amino]benzoate] | 109 (inactive)
CN(C)c1nc(N(C)C)nc(N(C)C)n1 [Altretamine] | 113 (inactive)
CC1=NN(c2ccc(C(=O)O)cc2)C(=O)/C1=C\c1ccc(-c2cc(C)c(C)cc2[N+](=O)[O-])o1 | 108 (inactive)
CC(N)=NCCCC[C@H](N)C(=O)O.Cl [L-N6-(1-Iminoethyl)lysine hydrochloride] | 91.6 (inactive)
CCC1(c2ccccc2)C(=O)NCNC1=O [Primidone] | 102 (inactive)
Cc1ccccc1/N=N/c1ccc(NC(=O)c2ccnn2C)c(C)c1 | 110 (inactive)
CCCCCCCCCCCCCC=CC(O)C(N)CO (stereo unspecified) [Sphingosine] | 98.4 (inactive)
CNC(=C[N+](=O)[O-])NCCSCc1ccc(CN(C)C)o1.Cl [Ranitidine.HCl] | 103 (inactive)
CCCCC1(C2CCCC2)Cc2cc(OCC(=O)O)c(Cl)c(Cl)c2C1=O (stereo not drawn) [R(+)-Butylindazone] | 91.3 (inactive)
COc1nc(C)nc(Cl)c1NC1=NCCN1.Cl [Moxonidine hydrochloride] | 90.3 (inactive)
COc1ccc2c(c1OC)C(=O)OC2C1c2c(cc3c(c2OC)OCO3)CCN1C (racemic) | 94.1 (inactive)
Cc1cccc2c3c(ccc12)C1=C(C(=O)C3=O)C(C)CO1 (stereo unspecified) [Dihydrotanshinone] | 106 (inactive)
CC(C)(C)c1nc2c3cc[nH]c(=O)c3c3cc(F)ccc3c2[nH]1 | 101 (inactive)
CSc1nc(-c2ccnc(NC(C)c3ccccc3)c2)c(-c2ccc(F)cc2)[nH]1 (stereo unspecified) [p38 MAP Kinase Inhibitor III] | 113 (inactive)
Cl.OC(CCN1CCCCC1)(c1ccccc1)C1CCCCC1 (stereo unspecified) [Trihexyphenidyl hydrochloride] | 75.4 (inactive)
NC(=S)c1ccc[n+](C2OC(COP(=O)([O-])OP(=O)(O)OCC3OC(n4cnc5c(N)ncnc54)C(OP(=O)([O-])O)C3O)C(O)C2O)c1.[Na+] (stereo unspecified) [Thio-NADP sodium] | 104 (inactive)
O=c1c2ccccc2nc2n1CCc1c-2[nH]c2ccccc12 [Rutaecarpine] | 102 (inactive)
